The panel holds about 83,000 compounds, 20% with a hit somewhere; the sample as a whole holds those more often.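 Cells were grown in 96-well plates and exposed to the test compound at a single concentration for 48 hours; results are reported as percent growth, with values below 10 considered active.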 Active and inactive are the calls of the source.
Each compound was assayed on NCI-H226 lung (assay: NCI-60 one-dose screen, 48 h (100 = growth as untreated, 0 = no growth, -100 = all killed)). Details: 10 µM unless noted.

| Structure (SMILES) | growth |
| --- | --- |
| CC1(C)CC[C@]2(C(=O)O)CC[C@]3(C)C(=CCC4[C@@]5(C)C[C@@H](O)[C@@H]6OC(c7ccccc7O)OC[C@@]6(C)C5CC[C@]43C)C2C1 (stereo partly drawn) | 87% (inactive) |
| CN(c1ccc(Br)cc1)S(=O)(=O)c1ccc(-c2cnc(C3CC3)o2)cc1 | 62.4% (inactive) |
| CN1CCN(c2nc(-c3csc(-c4ccncc4)n3)cc3ccccc23)CC1 | 98.1% (inactive) |
| O=C(O)c1ccc(-n2cc(CNc3ccc(F)cc3)c(-c3ccc(C(F)(F)F)cc3)n2)cc1 | 88.8% (inactive) |
| CSc1nccc(-c2c(-c3ccc(F)c(OCc4ccc(F)cc4)c3)nc3sccn23)n1 | 76.6% (inactive) |
| O=C(COc1ccc(C2SCC(=O)N2c2ccccc2)cc1)c1ccccc1 (stereo not drawn) | 90% (inactive) |
| O=C(O)CNS(=O)(=O)c1ccc(Oc2ccc(S(=O)(=O)NCC(=O)O)cc2)cc1 | 107% (inactive) |
| Cn1nc(Nc2ccccc2)c(C(=O)NN)c1N | 92.5% (inactive) |
| COc1cc(/C=N/n2cnc3oc(-c4ccccc4)cc3c2=N)cc(CN2CCN(C)CC2)c1O | 87.3% (inactive) |
| CC(C)SC1=NC(=C(C(=N1)NC2=ClC=CC=C2)C#N)C3=CC=CC=C3 | 69.3% (inactive) |
| NS(=O)(=O)c1ccc(Nc2nc(N/N=C/c3ccc(F)cc3)nc(Nc3ccccc3)n2)cc1 | 50.8% (inactive) |
| C#C[C@]1(O)CC[C@H]2[C@@H]3CC=C4c5sc(Nc6cccc(C)n6)nc5CC[C@]4(C)[C@H]3CC[C@@]21C | 45% (inactive) |
| CNC(=O)c1cc(Oc2ccc3nc(NC(=O)c4cc(C)cc(C)c4)sc3c2)ccn1 | 75% (inactive) |
| C=C(C)[C@@H]1CC[C@]2(COS(C)(=O)=O)CC[C@]3(C)[C@H](CC[C@@H]4[C@@]5(C)CCCNC(C)(C)[C@@H]5CC[C@]43C)[C@@H]12 | 86.5% (inactive) |
| CC(C)=CCc1c2c(c(O)c3c1O[C@]14C(=C[C@@H]5C[C@H]1C(C)(C)O[C@@]4(C/C=C(/C)C(=O)O)C5=O)C3=O)CC(O)C(C)(C)O2 (stereo partly drawn) | 18.4% (inactive) |
| O=C(Cn1cc(CN2C(=O)c3ccc([N+](=O)[O-])cc3C2=O)nn1)Nc1ccccc1Br | 104% (inactive) |
| COc1cc(-c2nc(SCc3ccc(C)cc3)[nH]c(=O)c2C#N)ccc1OCc1ccccc1 | 96.2% (inactive) |
| CC(C)N=C(N/C(N)=N/c1nc2ccccc2s1)NC(C)C | 67.2% (inactive) |
| O=C(Nc1cc(Cl)cc(Cl)c1)Nc1ccc2oc(=O)ccc2c1 | 32.7% (inactive) |

| Structure (SMILES) | growth |
| --- | --- |
| CS(=O)(=O)c1nccc(-c2c(-c3ccc(F)c(OCc4ccccc4)c3)nc3sccn23)n1 | 82.1% (inactive) |
| COc1ccc(C2C(C#N)=C(N)Oc3c2sc2ccc(C)cc32)cc1 (stereo not drawn) | 34.9% (inactive) |
| C#C[C@]1(O)CC[C@H]2[C@@H]3CC=C4c5sc(-c6ccccn6)nc5CC[C@]4(C)[C@H]3CC[C@@]21C | 94.4% (inactive) |
| COc1ccc(OC)c([C@H]2c3[nH]c4ccccc4c3C[C@H]3C(=O)N(CCCCCCC(=O)NO)CC(=O)N23)c1 | 103% (inactive) |
| Cc1cnc2nc(NN)[nH]n12 | 93.4% (inactive) |
| COc1ccc(-c2nc3cc(Cl)c(Cl)cc3n2CC(=O)N=Nc2c(O)[nH]c3ccc(Br)cc23)cc1 | -16.2% (active) |
| O=C(NCCCCCCNC(=O)c1c2c(nc3ccccc13)-c1cccnc1SC2)c1c2c(nc3ccccc13)-c1cccnc1SC2 | 82.6% (inactive) |
| COc1ccc(-c2ccc3c4c(cccc24)C(=O)N(N2C(=O)c4cccc5cccc(c45)C2=O)C3=O)cc1 | 101% (inactive) |
| COc1ccc(-c2nc3cc(Cl)c(Cl)cc3n2CC(=O)N=Nc2c(O)[nH]c3ccc(Cl)cc23)cc1 | -8.97% (active) |
| CCOC(=O)c1c(NCC(=O)Nc2ccc(Br)cc2)sc2c1CCCC2 | 40.7% (inactive) |
| CN1C(=O)/C(=C/C=C/c2ccco2)SC1=S | 70.1% (inactive) |
| COc1ccc(-c2nnc(SCc3ccc(O)c4ncccc34)o2)cc1 | 63.7% (inactive) |
| C#CCOc1ccc(/C=N/Nc2nc(-c3cc4cc(Br)cc(Br)c4oc3=O)cs2)cc1 | 93.8% (inactive) |
| CS(=O)c1nccc(-c2c(-c3ccc(F)c(OCCc4ccc(F)cc4)c3)nc3sccn23)n1 (stereo not drawn) | 111% (inactive) |
| O=C1[C@@H]2Cc3c([nH]c4ccccc34)[C@H](c3c(Cl)cccc3Cl)N2C(=O)CN1C1CCN(Cc2c(F)cccc2F)CC1 | 78.7% (inactive) |
| NNC(=O)c1sc2nc(-c3cnccn3)cc(-c3cccs3)c2c1N | 89.7% (inactive) |
| Cn1cc(-c2nnc(N)nc2-c2cn(C)c3ccc(F)cc23)c2cc(F)ccc21 | 97.4% (inactive) |
| COc1ccccc1/C=C/C=N/NC1=NC2C(S1)N(C)C(=O)N2c1ccccc1 (stereo not drawn) | 45.5% (inactive) |
| C[C@H]1[C@H](C)CC[C@]2(COC(=O)c3cccnc3)CC[C@]3(C)C(=CC[C@@H]4[C@@]5(C)CCCNC(C)(C)[C@@H]5CC[C@]43C)[C@H]12 | 78.1% (inactive) |

— PubChem BioAssay (NCI)
